Assay [1] deals with Wnt5a (protein binding on small-molecule microarray). Put plainly: Wnt5a binders on small-molecule microarray, primary screen, biophysical, 635/667 nm fluorescence (AID 1142).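 Also: fluorescence read at 667 nm with signal to noise per printed feature.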 As to conditions: 635 nm fluorescence, higher = more signal.
Assay [2] is described as follows: cell viability in Huh7 cells, primary screen, cytotoxicity control for HCV replication inhibitor project, CellTiter-Glo luminescence, basal, 48 h (AID 1143).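 Also: Huh7 hepatoma cells carrying a hepatitis C replication reporter with no stimulus; test concentration not given here.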 As to conditions: Huh7 HCV replicon, higher = more signal, called active from +8 up or from −8 down. Background: In ATP-based viability assays light output follows the ATP content of the culture.
Assay [3] in a line: P. aeruginosa biofilm formation inhibitors, primary screen, PAO1 strain, BacTiter-Glo luminescence, LB-PBS (AID 1144). Conditions: 12 h, higher = more signal.
The nature of assay [4]: CREB reporter modulators without forskolin, primary screen, cell-based, PC12, CRE-LacZ reporter, unstimulated (AID 1145). As to conditions: no forskolin, luminescence, 4.5 h, higher = more signal, called active from +8 up or from −8 down.
Assay [5] is described as follows: CREB reporter modulators under forskolin, primary screen, cell-based, PC12, CRE-LacZ reporter, forskolin-stimulated (AID 1146).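 Also: PC12 cells with 6xCRE LacZ reporter stimulated by forskolin 10 µM; beta-galactosidase reporter signal reflecting CREB driven transcription.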 As to conditions: luminescence, 4.5 h, higher = more signal, called active from +8 up or from −8 down.
In assay [6] the target is Streptavidin (Streptomyces avidinii) (UniProt P22629). Kind of assay: streptavidin binders on small-molecule microarray, primary screen, artefact control for SMM compound annotation, biophysical, 635/667 nm fluorescence (AID 1147).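 Also: signal reflects streptavidin binding to arrayed compounds as a control protein.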 Conditions: streptavidin binding, higher = more signal.
Streptavidin (Streptomyces avidinii), sequence (P22629 whole entry, looked up): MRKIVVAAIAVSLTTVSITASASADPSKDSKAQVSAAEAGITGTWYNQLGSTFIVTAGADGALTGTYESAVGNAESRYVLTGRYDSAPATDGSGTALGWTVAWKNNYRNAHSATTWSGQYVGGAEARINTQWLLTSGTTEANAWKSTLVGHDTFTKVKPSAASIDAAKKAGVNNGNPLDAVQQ
Assay [7] in a line: small-molecule binders of probe aInhba, primary screen, biochemical, small-molecule microarray, 635/667 nm fluorescence (AID 1148).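 Also: score merges 667nm spot fluorescence with signal-to-noise for antibody binding to printed compounds.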 Conditions: higher = more signal.
Assay [8] deals with Torsin-1A (Homo sapiens) (UniProt O14656). Kind of assay: torsin A binders from cell lysate, primary screen, small-molecule microarray, wild-type, 635/667 nm (AID 1149). Conditions: COS7 hTOR1A-WT lysate, 635 nm fluorescence, higher = more signal.
Torsin-1A (Homo sapiens), sequence (O14656 whole entry, looked up): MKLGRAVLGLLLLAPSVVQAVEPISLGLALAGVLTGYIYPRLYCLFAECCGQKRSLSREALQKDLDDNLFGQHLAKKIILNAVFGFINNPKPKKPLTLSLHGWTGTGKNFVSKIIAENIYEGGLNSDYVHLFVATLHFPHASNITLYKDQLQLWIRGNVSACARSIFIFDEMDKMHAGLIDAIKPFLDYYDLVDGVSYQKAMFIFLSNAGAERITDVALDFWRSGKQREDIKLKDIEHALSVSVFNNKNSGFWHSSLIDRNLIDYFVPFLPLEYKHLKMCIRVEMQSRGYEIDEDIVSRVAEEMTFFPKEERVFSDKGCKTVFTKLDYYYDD
Assay [9] shares this target. Kind of assay: small-molecule binders of mutant TOR1A in lysate, primary screen, cell lysate, small-molecule microarray, COS7 lysate, 635/667 nm fluorescence (AID 1150).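 Also: score pools 667 nm emission and signal to noise measuring lysate protein binding.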 As to conditions: COS7 hTOR1A mutant lysate, 635 nm fluorescence, higher = more signal.
Assay [10] relates to Sonic hedgehog protein (Shh). Kind of assay: small-molecule binders of Shh protein, primary screen, biochemical, small-molecule microarray, 635/667 nm fluorescence (AID 1151).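 Also: Shh protein binding to compounds spotted on small-molecule microarray slides; score combines spot fluorescence intensity with signal-to-noise across triplicate slides.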 Conditions: small-molecule microarray binding, 635 nm fluorescence; higher = more signal.
Assay [11] can be described thus: E. coli DRC41 culture turbidity changes, primary screen, E. coli filamentation inducer project, strain DRC41, OD650, 48 h (AID 1152).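 Also: E. coli MC1000 strain DRC41 lacking acrAB efflux pump and sulA.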 As to conditions: E. coli DRC41 (acrAB sulA), higher = more signal, called active from +8 up or from −8 down.
Assay [12] can be described thus: small-molecule binders of probe aLefty1, primary screen, biochemical, small-molecule microarray, 635/667 nm fluorescence (AID 1153).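 Also: score merges spot fluorescence with signal-to-noise ratio from the scanned slide images.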 Conditions: higher = more signal.
Assay [13] can be described thus: PSAC antagonists in infected red cells, primary screen, cell-based, P. falciparum Indochina, OD700, 1 h (AID 1154). Conditions: P. falciparum Indochina infected RBC osmotic lysis, higher = more signal, called active from +8 up or from −8 down.
Assay [14] in a line: PSAC antagonists in infected red cells, primary screen, cell-based, P. falciparum Indochina, OD700, 2 h (AID 1155).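 Also: lysis reports solute entry through the parasite surface anion channel PSAC; channel blockers reduce lysis of infected cells.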 Conditions: P. falciparum Indochina infected erythrocytes, osmotic lysis OD700; higher = more signal, called active from +8 up or from −8 down.
A short description of assay [15]: osmotic lysis modulators in infected erythrocytes, primary screen, PSAC antagonist project, cell-based, P. falciparum Indochina, OD700, 3 h (AID 1156). As to conditions: higher = more signal, called active from +8 up or from −8 down.
The nature of assay [16]: PSAC antagonists in infected red cells, primary screen, cell-based, P. falciparum Indochina, OD700, 18 h (AID 1157). Conditions: P. falciparum Indochina infected erythrocytes, osmotic lysis OD700, 18 h; higher = more signal, called active from +8 up or from −8 down.
Assay [17] can be described thus: modulators of S6 phosphorylation in cells, primary screen, cell-based, A549, cytoblot, luminescence, serum-stimulated (AID 1158).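 Also: serum-stimulated A549 lung adenocarcinoma cells; signal is phosphorylated S6 detected by cytoblot immunostaining with HRP secondary.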 Conditions: A549 phospho-S6 cytoblot, 5 h, higher = more signal.
The target of assay [18] is NADPH oxidase 2 (Homo sapiens) (UniProt P04839). Put plainly: NOX2-dependent H2O2 signal modulators, primary screen, NOX inhibitor project, cell-based, HEK293-NOX2, PMA-stimulated, Amplex Red fluorescence (AID 1159). Also: test concentration not given here. Conditions: 45 min, higher = more signal, called active from +8 up or from −8 down.
NADPH oxidase 2 (Homo sapiens), sequence (P04839 whole entry, looked up): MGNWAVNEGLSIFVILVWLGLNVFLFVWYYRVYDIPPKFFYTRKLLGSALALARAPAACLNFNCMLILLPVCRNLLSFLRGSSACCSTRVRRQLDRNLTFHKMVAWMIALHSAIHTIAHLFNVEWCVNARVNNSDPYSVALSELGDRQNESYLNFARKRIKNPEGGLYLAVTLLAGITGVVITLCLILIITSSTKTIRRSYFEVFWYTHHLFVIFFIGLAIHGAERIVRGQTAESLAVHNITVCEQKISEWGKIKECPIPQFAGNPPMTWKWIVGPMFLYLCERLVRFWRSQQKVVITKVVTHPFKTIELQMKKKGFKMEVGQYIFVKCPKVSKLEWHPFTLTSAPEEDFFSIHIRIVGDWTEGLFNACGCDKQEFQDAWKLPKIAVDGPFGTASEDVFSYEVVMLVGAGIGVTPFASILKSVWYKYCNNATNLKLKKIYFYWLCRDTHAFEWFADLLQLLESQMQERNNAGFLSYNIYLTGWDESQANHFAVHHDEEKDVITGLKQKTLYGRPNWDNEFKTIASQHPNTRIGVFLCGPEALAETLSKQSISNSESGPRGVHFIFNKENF
Assay [19] deals with NADPH oxidase 4 (Homo sapiens) (UniProt Q9NPH5). Put plainly: NOX4-dependent H2O2 signal modulators, primary screen, NOX inhibitor project, cell-based, HEK293-NOX4, tetracycline-induced, Amplex Red fluorescence (AID 1160). Conditions: 45 min, higher = more signal, called active from +8 up or from −8 down.
NADPH oxidase 4 (Homo sapiens), sequence (Q9NPH5 whole entry, looked up): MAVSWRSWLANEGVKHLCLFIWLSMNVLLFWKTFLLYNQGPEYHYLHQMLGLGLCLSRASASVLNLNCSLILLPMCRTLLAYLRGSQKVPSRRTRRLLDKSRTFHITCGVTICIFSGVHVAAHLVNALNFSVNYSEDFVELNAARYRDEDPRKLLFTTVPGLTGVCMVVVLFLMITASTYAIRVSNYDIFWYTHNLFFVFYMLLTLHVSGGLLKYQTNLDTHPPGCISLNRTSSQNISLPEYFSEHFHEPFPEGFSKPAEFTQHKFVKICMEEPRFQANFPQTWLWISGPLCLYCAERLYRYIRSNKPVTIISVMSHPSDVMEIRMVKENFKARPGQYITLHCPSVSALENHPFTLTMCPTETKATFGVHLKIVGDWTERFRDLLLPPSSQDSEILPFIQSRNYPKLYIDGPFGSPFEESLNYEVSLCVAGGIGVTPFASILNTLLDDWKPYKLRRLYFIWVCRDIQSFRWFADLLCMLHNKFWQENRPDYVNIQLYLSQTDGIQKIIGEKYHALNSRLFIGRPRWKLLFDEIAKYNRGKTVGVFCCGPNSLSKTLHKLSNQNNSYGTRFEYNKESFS
The target in assay [20] is NADPH oxidase 5 (Homo sapiens) (UniProt Q96PH1). Put plainly: NOX5-dependent H2O2 signal modulators, primary screen, NOX inhibitor project, cell-based, HEK293-NOX5, Amplex Red fluorescence (AID 1161). As to conditions: HEK293-NOX5, ionomycin, 45 min, higher = more signal.
NADPH oxidase 5 (Homo sapiens), sequence (Q96PH1 whole entry, looked up): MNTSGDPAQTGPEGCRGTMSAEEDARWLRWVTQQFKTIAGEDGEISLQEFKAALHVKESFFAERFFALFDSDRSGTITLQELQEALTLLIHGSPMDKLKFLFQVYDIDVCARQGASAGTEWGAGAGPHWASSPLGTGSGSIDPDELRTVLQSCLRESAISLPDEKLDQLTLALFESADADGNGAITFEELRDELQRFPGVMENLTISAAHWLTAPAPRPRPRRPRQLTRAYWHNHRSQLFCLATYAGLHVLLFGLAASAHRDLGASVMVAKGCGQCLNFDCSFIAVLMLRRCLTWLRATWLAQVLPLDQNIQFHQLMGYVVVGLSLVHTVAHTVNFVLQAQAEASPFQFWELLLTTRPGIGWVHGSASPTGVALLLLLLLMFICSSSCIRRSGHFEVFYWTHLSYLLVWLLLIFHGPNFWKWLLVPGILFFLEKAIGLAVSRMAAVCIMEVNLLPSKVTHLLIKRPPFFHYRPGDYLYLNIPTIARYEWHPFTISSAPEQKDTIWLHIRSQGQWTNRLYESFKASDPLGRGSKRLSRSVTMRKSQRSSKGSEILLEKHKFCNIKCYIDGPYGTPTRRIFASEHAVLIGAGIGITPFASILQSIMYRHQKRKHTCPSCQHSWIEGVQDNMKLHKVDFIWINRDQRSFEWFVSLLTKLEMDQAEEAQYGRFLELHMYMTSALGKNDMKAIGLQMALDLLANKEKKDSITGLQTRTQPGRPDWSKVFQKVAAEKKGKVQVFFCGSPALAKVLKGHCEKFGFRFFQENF

Molecules are shown by their SMILES. Calls of active or inactive are those of the source. Unless noted, no rule for the calls is given here.

Regarding `COCCOC(=O)N1C(=O)[C@@]2(c3cc(C#CC4=CCCCC4)ccc31)[C@H](c1ccc(O)cc1)N1[C@H](c3ccccc3)[C@H](c3ccccc3)OC(=O)[C@H]1[C@@H]2C(=O)N1CCN(c2ncccn2)CC1`, the composite z-score was -0.299 in assay [1]; -1.34 in [6]; -0.152 in assay [7]; -0.692 in [8]; -1.27 in assay [9]; -0.589 in assay [10]. The composite z-score in assay [12] was -0.183. Besides, the z-score was 0.498 (inactive) in assay [2]; -0.572 (inactive) in assay [3]; -0.467 (inactive) in assay [4]; -0.0588 (inactive) in assay [5]; -0.202 (inactive) in assay [11]; -0.0088 (inactive) in assay [13]. Further, the z-score in assay [14] is 0.18 (inactive); in [15], 0.299 (inactive); in [16], 0.0164 (inactive); in assay [17], -0.229; in assay [18], 0.347 (inactive); in [19], -0.0204 (inactive). The same compound displayed a z-score in assay [20] of 0.715.
In the case of `O=C1OCCC=C[C@H]2OC34C=CCN(Cn5nnc6ccccc65)C(=O)[C@H]3N(CCCCCCO)C(=O)[C@@H]4C12` (stereo not given in full), the composite z-score was -0.512 in assay [1]; -1.12 in assay [6]; -0.561 in [7]; -0.103 in assay [8]; -0.0648 in assay [9]; -0.643 in assay [10]. The composite z-score in [12] is -0.81. The z-score in assay [2] was 0.523 (inactive); in assay [3], 0.863 (inactive); in [4], 0.191 (inactive); in assay [5], 0.0417 (inactive); in assay [11] it was -0.051 (inactive); in [13], 0.987 (inactive). For the same compound, the z-score in assay [14] was 1.02 (inactive); in assay [15] it was 0.946 (inactive); in assay [16], 0.748 (inactive); in [17], 0.916; in assay [18] it was 0.94 (inactive); in assay [19], -0.201 (inactive). Moreover, the z-score in assay [20] is 2.2.
In the case of `[N-]=[N+]=NCc1ccccc1[C@H]1OC(c2ccc(OCCCO)cc2)=N[C@@]1(CCS(=O)(=O)c1ccccc1)C(=O)NCC(O)CO` (stereo not given in full), the composite z-score in [1] was 0.914; in [6], 1.2; in assay [7], 0.257; in [8], 0.662; in assay [9] it was 1.41; in assay [10] it was -0.276. The composite z-score in [12] came to 0.675. The z-score in assay [2] is -0.119 (inactive); in assay [3], -1.53 (inactive); in [4] it was 1.99 (inactive); in assay [5] it was -0.75 (inactive); in assay [11], -0.0559 (inactive); in [13], 27.1 (active). In addition, the z-score in assay [14] is 21.1 (active); in assay [15], 2.23 (inactive); in assay [16] it was 2.78 (inactive); in assay [17], 0.123; in assay [18] it was 1.47 (inactive); in assay [19] it was 1.1 (inactive). The same compound returned a z-score in [20] of 1.64.
`CN(C)c1ccc(C(O)C2C=CC3C(=O)N(c4ccccc4)C(=O)C3N2Nc2ccc([N+](=O)[O-])cc2)cc1` (stereo not given): the composite z-score was 0.0074 in assay [1]; 0.769 in assay [6]; -0.0736 in assay [7]; 0.603 in [8]; 0.377 in [9]; -0.13 in assay [10]. The compound further displayed a composite z-score in assay [12] of 0.388. Moreover, the z-score in [2] is -0.619 (inactive); in assay [3], 0.108 (inactive); in assay [4], 0.49 (inactive); in [5], -0.464 (inactive); in assay [11], -1.16 (inactive); in assay [13], 4.9 (inactive). For the same compound, the z-score is 1.16 (inactive) in [14]; 1.69 (inactive) in assay [15]; 0.73 (inactive) in assay [16]; -0.503 in assay [17]; -1.95 (inactive) in assay [18]; -4.56 (inactive) in [19]. In [20], the z-score is -4.69.

The record behind these values is PubChem BioAssay.
